Values without a mark were called inactive. Activity calls are given as the source filed them. The call rests on the fitted dose curve; in most records, active means well fitted curve in the direction sought with a large enough effect in the repeat runs; inconclusive means weak or mixed curves; inactive means flat fitted curve, though single readings scatter.
Experiment: qHTS assay to test for compound auto fluorescence at 535 nm (green) in HEK293 cells (AID 720680)
Conditions: green autofluorescence 485/535 nm; series mostly up to 91.3 µM; fluorescence, % of fluorescein: at the top concentration
Description: U.S. Tox21 Program National Center for Advancing Translational Sciences [NCATS] NIH Chemical Genomics Center [NCGC] U.S. Environmental Protection Agency [EPA] National Institutes of Environmental Health Sciences [NIEHS] National Toxicology Program [NTP] U.S. Food and Drug Administration [FDA] Tox21 Assay Overview: Compound auto fluorescence often interferes with screening of the compound library against various biological targets and signaling pathways. Some of these compounds may have fluorophoric properties. Such properties may interfere with the assay outputs resulting in false positives and/or negatives. To decrease such complications and ensure the compound activities are relevant in terms of biological response, the Tox21 10K compound library was screened for auto fluorescence. From the fluorophores used as reporter signals in our screening assays, the auto fluorescence equivalencies of compounds against three fluorophores have been evaluated: Triamterene, Fluorescein and Rose Bengal sodium for blue, green and red fluorescence, respectively. The fluorescence intensities were measured using Excitation/Emission wavelengths at 405/460nm, 485/535nm and 540/590nm for blue, green and red labels, respectively. This assay includes the green fluorescence data.
Tox21 Assay Protocol Summary: 2,000 HEK293 cells in 5 uL of culture medium containing 10% dialyzed FBS per well were dispensed into black wall/clear bottom 1536-well plates using a Multidrop Combi Dispenser (Thermo Scientific). The assay plates were incubated for 4-5 hr at 37C to allow cell attachment to the well bottom, followed by the transfer of 23 nL compound or DMSO vehicle by a pintool work station (Kalypsys, San Diego, CA). After the assay plates were incubated overnight at 37C and 5% CO2, fluorescence intensities in the assay plates were measured by an Envision (PerkinElmer, Shelton, CT) plate reader using three labels for measuring blue, green and red fluorescence at […] 460, 535 and 590nm respectively.
On the % scale 0 is the no-effect control and ±100 the full control effect.

SMILES | fluorescence, % of fluorescein | outcome
C=C(C)C(=O)OCCO | 0.0153% [at 95.7 µM] | 
O=C(O)CC(=O)C(=O)O | -0.0949% | 
CCCCCCCCCCO[C@@H]1O[C@H](CO)[C@@H](O)[C@H](O)[C@H]1O | 0.0136% | 
COc1ccc(-c2nc3ccc(C4=NNC(=O)CC4C)cc3[nH]2)cc1 (stereo not given) | 0.0191% [at 46 µM] | 
CCOC(=O)C1=C[C@]2(CC)CCCN3CCc4c(n1c1ccccc41)[C@@H]32 |  | inactive
CCCCCCCCCCCc1ccccc1 | 0.0252% | 
O=C(O)c1ccco1 | 0.027% | 
CCCCCCCCO[C@@H]1O[C@H](CO)[C@@H](O)[C@H](O)[C@H]1O | 0.0152% | 
CN(C)CCN(Cc1ccccc1)c1ccccn1 | -0.329% [at 46 µM] | 
Cc1cccc(Nc2ccccc2)c1 | -0.0582% | 
CC(C)Nc1ccc(NC(C)C)c2c1C(=O)c1ccccc1C2=O | -0.199% [at 46 µM] | 
O=S(c1cc(Cl)cc(Cl)c1O)c1cc(Cl)cc(Cl)c1O | 0.0753% [at 46 µM] | 
O=[N+]([O-])c1ccc(NCCO)c(OCCO)c1 | -0.259% | 
OCCN1CCN(CCCN2c3ccccc3C=Cc3ccccc32)CC1 |  | inactive
NCc1ccccc1Sc1ccccc1CO | -0.009% [at 46 µM] | 
CCCCC1=NC2(CCCC2)C(=O)N1Cc1ccc(-c2ccccc2-c2nn[nH]n2)cc1 | 0.0184% [at 46 µM] | 
CCCCCCCC/C=C\CCCCCCCC(=O)OCC | -0.0077% | 
C[C@@H]1C[C@H]2O[C@@]3(O[C@@H]2C(C)(C)O)[C@H](O)[C@@]2(C)[C@@H]4CC[C@H]5C(C)(C)[C@@H](O[C@@H]6OC[C@@H](O)[C@H](O)[C@H]6O)CC[C@@]56C[C@@]46CC[C@]2(C)[C@@H]13 | 0.0094% | 
CC(C)(C)OCC1CO1 (stereo not given) | -0.0019% [at 95.7 µM] | 
O=C1[C@H]2CCCC[C@H]2C(=O)N1CCCCN1CCN(c2nsc3ccccc23)CC1 | -0.0516% [at 46 µM] | 

SMILES | fluorescence, % of fluorescein | outcome
CCN(CC)CCOC(=O)C(c1ccccc1)C1CCCCC1 (stereo not given) | 0.0293% [at 46 µM] | 
CC(=O)c1ccc2c(c1)N(CCCN(C)C)c1ccccc1S2 | -0.246% [at 18.6 µM] | 
CC1=CC[C@H](C(C)C)C=C1 | 0.0355% | 
Cc1oc2c(NC(=O)c3c(Cl)cccc3Cl)cccc2c1C(C)(C)O | 0.0387% | 
O=C(CS)Nc1ccccc1 | -0.0058% [at 46 µM] | 
O=C(Cl)c1cc(C(=O)Cl)cc(C(=O)Cl)c1 | 0.0038% | 
CC(C)=CCC/C(C)=C/CC/C(C)=C/CO | 0.0084% | 
C/C=C/C=C/CO | -0.0327% | 
CCCCCCc1ccc(-c2ccc(C#N)cc2)cc1 | 0.0009% | 
CC(C)(O)c1ccc(CNC(=O)c2cccnc2Oc2ccc(F)cc2)cc1 | 0.183% | 
Cc1cccc(C)c1OCC(=O)N[C@@H](Cc1ccccc1)[C@@H](O)C[C@H](Cc1ccccc1)NC(=O)[C@H](C(C)C)N1CCCNC1=O | -0.136% [at 46 µM] | 
O=C(O)C1(C(=O)Nc2ccc(Cl)cc2Cl)CC1 | -0.0109% | 
Cc1[nH]c(C)c(Cl)c(=O)c1Cl | 0.0167% [at 46 µM] | 
Nc1cccc(S(=O)(=O)c2cccc(N)c2)c1 | -0.0227% | 
O=P(O)(OCc1ccccc1)OCc1ccccc1 | -0.0719% | 
CCN(CC)CCNC(=O)c1cc(Br)c(N)cc1OC | -0.226% [at 46 µM] | 
CN1CCC(=C2c3ccccc3Sc3ccccc32)CC1 | 0.0446% [at 46 µM] | 
O=C(O)c1ccc(-n2nc(-c3ccccc3O)nc2-c2ccccc2O)cc1 | -0.0333% [at 46 µM] | 
CCCCC(CC)COC(=O)CCCCCCCCC(=O)OCC(CC)CCCC (stereo not given) | -0.0695% | 
NCC(=O)O | -0.0191% [at 46 µM] | 
